From PubChem
esBAF inh – blocks esBAF chromatin remodeling in mouse ES cells; 350,000 compounds, 2% hits; Bmi1-luciferase knock-in reporter, 24 h; 100% = twice the neutral-well signal; reporter increase, % at 12.5 µM; AID 602393; in the data active = activation above about 40%; inconclusive = no clear call, values can overlap the other calls;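 note: 0% = median of the plate's neutral control wells and 100% = double that signal; a rise in the Bmi1 reporter signal indicates esBAF inhibition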
SMARCA2 act – activators of SMARCA2 function. MG213 cells, MMTV-luciferase reporter, dexamethasone, overnight. activation, % at 9.1 µM. 370,000 compounds, 1% hits; in the data active = activation above about 7.8%;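 note: 0% = vehicle wells and 100% = reference activator wells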
Vif imaging – blocks HIV Vif function | HEK293T cells, Vif self-association by quenched fluorescence, imaging, 24 h | inhibition, % at 7.49 µM | 340,000 compounds, 0.35% hits | AID 602346; in the data active = inhibition above about 50%, passing the limit was not always enough; inconclusive = no clear call, values can overlap the other calls; inactive = below about 31%
NadD block – blocks S. aureus nicotinate mononucleotide adenylyltransferase; purified NadD enzyme, colorimetric absorbance read-out; inhibition, % at 20 µM; 360,000 compounds, 0.78% hits; AID 602399; in the data active = inhibition above about 26%
SKN-1 inh – inhibitors of C. elegans SKN-1; C. elegans VP596 Pgst-4::GFP/RFP ratio, acrylamide-induced, 24 h; inhibition, % at 21.8 µM; 360,000 compounds, 0.49% hits; AID 624304;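 active = interference check ratio from 0.5 to 1.5 plus GFP to RFP signal ratio inhibition reaching or exceeding a fixed threshold, cut at about 30% in these data, passing the limit was not always enough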
NR3A LBD binder – modulates the human NR3A ligand-binding domain; NR3A LBD differential scanning fluorimetry, Tm shift; 0% = protein alone, 100% = glycine-bound protein; Tm shift relative to glycine control, % at 25 µM; 340,000 compounds, 2.5% hits; AID 1259313;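 active = melting temperature shift of at least 10% of the positive control shift, at one fixed dose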
NadD inh conf – NadD (S. aureus) inhibition, single concentration confirmation | shares compounds with NadD block | 2,000 compounds, 13% hits | purified S. aureus NadD, colorimetric enzyme assay | inhibition, % at 20 µM; in the data active = inhibition mostly above about 42%, no sharp cut-off; inactive = mostly below about 42%
* = called active by the depositor. Hits are enriched below; roughly 5.2% of the tested compounds scored in any of these assays.

What do the screens show for `O=C(C[C@H]1C[C@H]2c3cc(NS(=O)(=O)c4ccc(F)cc4)ccc3O[C@H]2[C@@H](CO)O1)NCc1cccnc1`?
esBAF inh: 0

What do the screens show for `O=[N+]([O-])c1ccc2[nH]cc(S(=O)(=O)N3CCN(c4cccc(Cl)c4)CC3)c2c1`?
esBAF inh: -2; SMARCA2 act: -4; Vif imaging: -2; NadD block: 31*; SKN-1 inh: 3; NR3A LBD binder: 27*; NadD inh conf: 12

How did COc1cc(/C=C/C(=O)c2ccc(NS(=O)(=O)c3ccc(C)cc3)cc2)cc(OC)c1O do in these assays?
SMARCA2 act: -5; Vif imaging: 22; NadD block: 32*; SKN-1 inh: 17; NR3A LBD binder: 11*; NadD inh conf: 46

What do the screens show for `O=C(/C=C/c1ccco1)NC(=S)Nc1cccc(-c2nc3ccccc3o2)c1`?
SMARCA2 act: 2; NadD block: 31*; SKN-1 inh: 3; NR3A LBD binder: 4; NadD inh conf: -5

How did COc1ccc2c3c(cccc13)N(C)N=C2C do in these assays?
esBAF inh: -11; SMARCA2 act: 0; Vif imaging: 8; NadD block: 52*; SKN-1 inh: 41*; NR3A LBD binder: -2; NadD inh conf: 9

Results for O=C(N[C@@H]1CC[C@@H](CCNC(=O)C2CCCCC2)O[C@H]1CO)c1ccccn1 ?
esBAF inh: -2

How did C[C@@H]1CN([C@H](C)CO)S(=O)(=O)c2ccc(C#CCN(C)C)cc2O[C@@H]1CN(C)C(=O)C1CC1 do in these assays?
esBAF inh: 0

How did CC(C)NC(=O)Nc1ccc2c(c1)C(=O)N([C@@H](C)CO)C[C@H](C)[C@@H](CN(C)S(C)(=O)=O)OCCCC[C@H](C)O2 do in these assays?
esBAF inh: -1

What do the screens show for `O=C1CC(=C2c3ccccc3-c3ccccc32)C(=O)N1CCN1CCN(c2cccc(Cl)c2)CC1`?
esBAF inh: -5; SMARCA2 act: 1; Vif imaging: 2; NadD block: 69*; SKN-1 inh: 21; NR3A LBD binder: 1; NadD inh conf: 60*

Results for Nc1nonc1-n1nnc(C(=O)N/N=C/c2c(Cl)cccc2Cl)c1CSC1=NCCS1 ?
esBAF inh: -2; SMARCA2 act: -1; Vif imaging: 4; NadD block: 34*; SKN-1 inh: 2; NR3A LBD binder: -2; NadD inh conf: 39

What do the screens show for `COc1cccc(-n2c(SCC(=O)N3CCc4ccccc43)nnc2-c2c[nH]c3ccccc23)c1`?
esBAF inh: 4; SMARCA2 act: -2; Vif imaging: -9; NadD block: 38*; SKN-1 inh: 23; NR3A LBD binder: 1; NadD inh conf: 7

What do the screens show for `CO[C@H]1CN(C)C(=O)c2ccc(NC(=O)C3CC3)cc2OC[C@H](C)NC[C@H]1C`?
esBAF inh: 3

What do the screens show for `C[C@@H]1CCCCO[C@H](CN(C)Cc2ccncc2)[C@@H](C)CN([C@H](C)CO)C(=O)c2cc(NC(=O)c3ccccc3)ccc2O1`?
esBAF inh: -1

What do the screens show for `N#C/C(=N\Nc1ccc(S(=O)(=O)N2CCOCC2)cc1)C(N)=S`?
esBAF inh: 3; SMARCA2 act: -3; Vif imaging: -1; NadD block: -10; SKN-1 inh: -7; NR3A LBD binder: -3

What do the screens show for `CC1(C(=O)NS(=O)(=O)Cc2ccccc2C(F)(F)F)CCN1C(=O)Cc1ccccc1` (centres undefined)?
esBAF inh: -2; SMARCA2 act: -1; Vif imaging: 6; NadD block: 3; SKN-1 inh: 4

What do the screens show for `COc1cccc(CNC(=O)c2cc3c(c(-c4cccc(-c5ccncc5)c4)n2)[C@@H](CCO)N([S@](=O)C(C)(C)C)C3)c1`?
esBAF inh: 5

Results for C[C@@H]1CCCCO[C@@H](CN(C)C(=O)c2ccccc2)[C@@H](C)CN([C@H](C)CO)C(=O)c2cc(NC(=O)CCC(F)(F)F)ccc2O1 ?
esBAF inh: 9

Results for Cc1nc2c(c(=O)n1CCC1=CCCCC1)c1nc3ccccc3nc1n2/N=C/c1ccco1 ?
esBAF inh: 6; SMARCA2 act: 0; Vif imaging: -5; NadD block: 49*; SKN-1 inh: 4; NR3A LBD binder: -2; NadD inh conf: 18

How did COc1ccc2c(c1)c(C(=O)N/N=C/c1ccc(O)c(O)c1)c(C)n2C do in these assays?
SMARCA2 act: 5; Vif imaging: 6; NadD block: 6; SKN-1 inh: 4; NR3A LBD binder: 2

How did CCNC(=O)C[C@H]1CC[C@H]2[C@H](COc3ccc(NC(=O)Nc4cccc(C)c4)cc3C(=O)N2C)O1 do in these assays?
esBAF inh: 7

Results for C[C@@H](NC(=O)C[C@@H]1C[C@H]2c3cc(NC(=O)c4cccnc4)ccc3O[C@H]2[C@@H](CO)O1)c1ccccc1 ?
esBAF inh: 0

What do the screens show for `O=C(NC(=S)Nc1nc(-c2cccc([N+](=O)[O-])c2)cs1)c1cc(Cl)ccc1Cl`?
esBAF inh: 5; SMARCA2 act: -1; Vif imaging: 4; NadD block: 30*; SKN-1 inh: -7; NR3A LBD binder: 11*; NadD inh conf: 8

How did Clc1ccc2nc(-c3ccco3)c(Cc3ccsc3)n2c1 do in these assays?
esBAF inh: 2; SMARCA2 act: -2; NadD block: 34*; SKN-1 inh: 5; NadD inh conf: 18

How did CC(=O)N(C)C[C@H]1Oc2ncc(-c3ccccc3C)cc2C(=O)N([C@H](C)CO)C[C@H]1C do in these assays?
esBAF inh: 2

How did O=C(Cc1csc(Nc2nc(=S)[nH]c3ccccc23)n1)N1CCN(c2cccc(Cl)c2)CC1 do in these assays?
esBAF inh: -4; SMARCA2 act: -2; Vif imaging: -1; NadD block: 55*; SKN-1 inh: -4; NR3A LBD binder: 2; NadD inh conf: 8

What do the screens show for `C[C@@H]1CCCCO[C@H](CN(C)C(=O)Nc2ccc(C(F)(F)F)cc2)[C@@H](C)CN([C@H](C)CO)C(=O)c2cc(NC(=O)c3ccncc3)ccc2O1`?
esBAF inh: 2; SMARCA2 act: -1; Vif imaging: 1; NadD block: 35*; SKN-1 inh: 8; NadD inh conf: 35

Results for COc1ccc(NC(=O)Nc2ccc3c(c2)C(=O)N([C@@H](C)CO)C[C@H](C)[C@H](CN(C)C(=O)CCCN(C)C)OCCCC[C@H](C)O3)cc1 ?
esBAF inh: -3

Results for CC1CCN(CC(=O)Nc2ccc(Br)cc2[N+](=O)[O-])CC1 ?
esBAF inh: 17; SMARCA2 act: -1; Vif imaging: -12; NadD block: -5; SKN-1 inh: -8; NR3A LBD binder: 2
